Assay outcomes as filed in PubChem.
This is a sample that favours compounds with a hit; in the whole collection about 3.2% have one here.
AMA1-RON2 inh = disrupts binding of P. falciparum AMA1 to RON2; AlphaScreen AMA1-biotinylated RON2 peptide binding; Potency, µM (top dose mostly 58.2 µM), without a hit: at the top dose activity change, negative = inhibition, most hits filed as inhibitors; hit rate 0.2% among 360,000;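 also: 0% = vehicle wells and -100% = peptide control; nearly all actives have a fitted effect of over 45% in size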
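AMA1 (3D7) with his tag at 25 nM final met compounds first, then biotinylated RON2 peptide at 25 nM; detection used donor plus acceptor beads, 10 µg/mL apiece, read by AlphaScreen after 30 min at room temperature.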
RE007 growth inh = less growth of the S. pombe RE007 Vpr strain; S. pombe RE007 Vpr strain, BacTiter-Glo ATP luminescence, 24 h; Potency, µM (top dose mostly 92.2 µM), inactives show at the top dose activity change, negative = less growth, hits mostly inhibitors; hit rate 0.21% among 360,000; AID 651644; active = well fitted falling curve with a large enough effect; inconclusive = small, poorly fitted or top-dose-only effect; inactive = no such curve, though single readings can be large or run the other way; also: nearly all actives have a fitted effect of over 50% in size
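Fission yeast strain RE007, carrying one chromosomally integrated HIV-1 vpr copy, was seeded at OD 0.01 in PMG+AL medium with 23 nL pinned compound. After 24 h at 30 °C and 99% humidity, viability was read by BacTiter-Glo luminescence.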
Tb PYK inh = blocks Trypanosoma brucei pyruvate kinase | Potency, µM (top dose mostly 76.8 µM), without a hit: top-dose activity, negative = inhibition, actives largely listed as inhibitors | AID 624173 | hit rate 0.12% among 410,000 | TbPYK enzyme, Kinase-Glo Plus ATP luminescence, 45 min; also: nearly all actives have a fitted effect of over 50% in size
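Screened from lowest to highest concentration, compounds were pinned into TbPYK/substrate mixtures, and ADP (130 uM final) was added. Plates sat at room temperature for 45 min prior to Kinase-Glo Plus detection by luminescence.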
Sm TGR block = S. mansoni TGR enzyme inhibition | Q962Y6 | Potency, µM (highest dose often 114 µM), for the others: at the highest dose activity change, negative = inhibition, actives largely listed as inhibitors | hit rate 3% among 360,000 | purified TGR, DTNB reduction, TNB absorbance 405 nm; also: nearly all actives have a fitted effect of over 60% in size
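TGR 20 nM + NADPH 100 uM (dispensed conc.), cpd preinc 15 min RT; start with NADPH (500 uM addition) then DTNB (15 mM addition). Kinetic TNB absorbance, 405 nm filter. Four-parameter Hill fit across titration.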
LmPK inh = inhibitors of Leishmania mexicana pyruvate kinase; Q27686; purified LmPK, Kinase-Glo ATP luminescence, 1 h; Potency, µM (top dose mostly 57.5 µM), for inactives: top-dose activity change, negative = inhibition, most hits filed as inhibitors; hit rate 0.37% among 290,000; AID 1721
Target sequence (Q27686 whole entry, looked up): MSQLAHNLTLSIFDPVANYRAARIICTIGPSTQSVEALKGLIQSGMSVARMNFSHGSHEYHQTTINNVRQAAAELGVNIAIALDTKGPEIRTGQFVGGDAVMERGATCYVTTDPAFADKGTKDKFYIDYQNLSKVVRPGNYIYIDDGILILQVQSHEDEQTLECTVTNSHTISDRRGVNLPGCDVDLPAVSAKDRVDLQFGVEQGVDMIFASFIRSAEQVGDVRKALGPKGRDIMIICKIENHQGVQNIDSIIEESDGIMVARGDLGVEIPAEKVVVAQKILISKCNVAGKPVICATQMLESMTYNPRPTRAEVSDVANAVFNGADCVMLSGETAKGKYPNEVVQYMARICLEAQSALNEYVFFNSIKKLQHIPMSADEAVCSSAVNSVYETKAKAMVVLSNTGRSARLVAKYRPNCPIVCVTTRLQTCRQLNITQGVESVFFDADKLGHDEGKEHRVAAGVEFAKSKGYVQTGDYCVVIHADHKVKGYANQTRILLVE
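In 50 mM imidazole pH 7.2 with 7 mM MgCl2, LmPK (0.1 nM) turned over PEP (0.5 mM) and ADP (0.1 mM) for 1 h at room temperature. Luciferase read-out of ATP.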
* = called active by the depositor; ? = inconclusive; nt = no result given; [ ] = remark or other dose. Unless noted, calls follow the shape of the dose curve; as a rule, active = well fitted curve in the direction sought with a large enough effect; inconclusive = small, poorly fitted or top-dose-only effect, or another doubt; inactive = no such curve, though single readings can be large; an effect the other way counts as inactive or inconclusive. Unless noted, % is scaled to controls: 0 for no effect and ±100 for the full control effect; potency is read from the fitted curve at half-maximal effect.

SMILES	AMA1-RON2 inh	RE007 growth inh	Tb PYK inh	Sm TGR block	LmPK inh
Cc1oc(-c2ccccc2)nc1CS(=O)CC(=O)NC1CCCC1 (stereo not drawn)	-5.1%	-0.8%	-2.0%	7.94µM*	-1.4%
COC(=O)C1=C(C)N(CCC2=CCCCC2)C(=O)C1	-3.1%	-11.2%	-7.6%	31.6µM*	0.0%
CCSc1nnc(-c2cccnc2)n1Cc1ccco1	-5.5%	6.3%	3.6%	35.5µM*	4.0%
COc1cn(CC(=O)Nc2ccc(F)cc2)c(CN2CCCCC2)cc1=O	nt	nt	3.2%	5.5%	nt
CCCCOc1ccc(C(=O)CCN2CCOCC2)cc1	-8.0%	?	-14.4%	2µM*	1.3%
Cc1ccccc1NC(=O)c1csc2c1CCCC2	17.7%	-1.6%	0.9%	3.1%	4.0%
CC(C)(C)CC(=O)Nc1cc(S(=O)(=O)N2CCCCCC2)ccc1Cl	6.7%	11.7%	-9.8%	-3.0%	-1.9%
Cc1ccc(Nc2nccc(N(C)c3ccc4c(C)n(C)nc4c3)n2)cc1S(N)(=O)=O	nt	nt	-4.7%	nt	nt
CC1(C)CC(=O)C2=C(C1)N(c1cccnc1)C(N)=C(C#N)C2c1cccs1 (stereo not drawn)	24.7%	14.7%	4.3%	50.1µM*	3.4%
Oc1c(Br)cc(Br)cc1CNc1ccc(F)cc1	-7.2%	?	-6.9%	?	1.2%
COc1ccc(OC)c(NC(=O)Cn2cnc3sc(C)c(S(=O)(=O)N4CCN(c5ccccc5OC)CC4)c3c2=O)c1	nt	nt	-0.3%	9.2%	nt
O=C(Oc1cc(=O)oc2c1c(=O)n1c3c(cccc23)CC1)c1ccc(F)cc1	?	2.3%	11.6%	25.1µM*	-1.1%
CCCN1CCN(C(=O)c2noc3c2COc2ccc(C)cc2-3)CC1	-2.1%	4.2%	1.7%	5.01µM*	-1.6%
COCCOc1cc(NC(=O)CS(=O)CC(=O)N(C)C)c(Cl)cc1Cl (stereo not drawn)	-6.2%	-1.4%	6.1%	4.6%	-6.3%
COc1cc2cc(CCCOC(=O)c3ccc(F)cc3)oc(=O)c2cc1OC	7.7%	-1.6%	0.7%	?	nt
C=CCSc1nnc2c(n1)OC=Nc1ccc(Br)cc1-2	2.5%	-9.4%	-0.4%	7.94µM*	-17.5%
O=C(CSc1nccn1Cc1ccco1)Nc1ccc(OC(F)(F)F)cc1	nt	nt	-1.8%	-5.4%	nt
CC(C)CN1CC[C@@]2(CCCN(C(=O)c3cnccn3)C2)C1	nt	nt	2.0%	nt	nt
COc1ccccc1/C=C/C(=O)c1c2c(c(C)[nH]c1=O)CCCC2	4.6%	9.2%	-16.7%	44.7µM*	-0.3%
Cc1ccc(-c2nnc3ccc(SCC(=O)NCc4ccco4)nn23)cc1	3.5%	-1.9%	-7.8%	50.1µM*	9.1%
O=C(NC(=S)Nc1cccc(O)c1)c1ccco1	13.6%	nt	2.8%	7.94µM*	-2.6%
CC1=C(C#N)C(=O)NC(=O)/C1=C\c1ccc(-c2ccc(C)cc2[N+](=O)[O-])o1	-14.9%	-18.2%	-13.8%	8.91µM*	-6.1%
O=C(CC(C(=O)O)c1cccc(Cl)c1)c1ccccc1 (stereo not drawn)	7.4%	-0.6%	12.3%	4.6%	1.9%
CCN(c1cccc(C)c1)S(=O)(=O)c1cc(Br)cc2c1N(C(C)=O)C(C)C2 (stereo not drawn)	nt	nt	-1.2%	7.4%	nt
O=C(NC1CCCC1)C(c1ccncc1)N(Cc1ccco1)C(=O)c1ccc(-c2ccccc2)[nH]1 (stereo not drawn)	-24.2%	-16.3%	-1.5%	28.2µM*	9.1%
SMILES	AMA1-RON2 inh	RE007 growth inh	Tb PYK inh	Sm TGR block	LmPK inh
Cc1ccccc1Nc1nc(CSc2nnc(-c3ccoc3C)n2C)cs1	6.0%	-3.2%[3.69 µM]	nt	35.5µM*	-2.5%
CCn1cc(C(=O)N2CCN(c3ccccc3F)CC2)c(=O)c2cc(S(=O)(=O)N(C)C3CCCCC3)ccc21	nt	nt	5.0%	-0.2%	nt
CCCOc1ccc(C(=O)CCNc2ccc(C)c(Cl)c2)cc1	-5.9%	14.8%	1.8%	-5.6%	-4.8%
O=C(CNC(=O)c1ccco1)Nc1ccc2c(c1)OCCO2	3.5%	-0.4%	-0.4%	-16.0%	nt
O=C1C2CC=C(Cl)CC2C(=O)N1CC1Cc2ccccc2CO1 (stereo not drawn)	3.1%	1.3%	-3.6%	44.7µM*	-0.9%
Cc1ccc(S(=O)(=O)N2CCCCC2)cc1C(=O)NCC1CCCO1 (stereo not drawn)	1.1%	0.5%	0.5%	8.4%	-1.6%
CC1(CCl)N([O-])C2=C(CCCC2)[N+]1=O (stereo not drawn)	-5.8%	-0.8%	-5.2%	39.8µM*	-0.5%
CCOC(=O)c1c(C)oc2ncnc(N3CCN(c4ccccc4)CC3)c12	nt	nt	-1.0%	-3.2%	nt
CCOc1ccccc1-c1noc(CSc2nnc(-c3ccncc3)n2-c2ccc(F)cc2)n1	nt	nt	3.7%	-0.3%	nt
CCCCC(F)(F)[C@@]1(O)CC[C@H]2[C@H](CC(=O)[C@@H]2CCCCCCC(=O)O)O1	nt	nt	0.8%	nt	nt
CCC(c1nnnn1Cc1ccco1)N(Cc1cc2cc(C)cc(C)c2[nH]c1=O)CC1CCCO1 (stereo not drawn)	7.6%	-17.3%	?	22.4µM*	3.5%
O=C(OCCN1CCOCC1)c1ccc(OCCN2CCOCC2)cc1	-4.6%	20.8%	-4.0%	2.6%	4.6%
CCOc1ccc(-c2nnc(SCC(=O)Nc3ccc(C)cc3C)o2)cc1	nt	nt	-1.2%	-5.1%	nt
COc1ccc(C2C(C#N)=C(N)N(c3cccnc3)C3=C2C(=O)CC(C)(C)C3)cc1OC (stereo not drawn)	19.5%	?	-14.1%	44.7µM*	1.9%
COc1ccc(S(=O)(=O)N=C2C=C(C)C(=O)C(C)=C2)cc1	-1.8%	-9.7%	-3.5%	31.6µM*	-7.2%
CC(/C=N/n1c(-c2cc(C)[nH]n2)n[nH]c1=S)=C\c1ccccc1	43.9%	5.6%	5.01µM*	-5.9%	-14.2%
CC[C@H]1OC(=O)[C@H](C)C(=O)[C@H](C)[C@@H](OC2O[C@H](C)C[C@H](N(C)C)[C@@H]2O)[C@@](C)(OC)C[C@@H](C)C(=O)[C@@H](C)C2N(CCCCn3cnc(-c4cccnc4)c3)C(=O)O[C@@]21C (stereo partly drawn)	nt	nt	1.7%	nt	nt
CC(/C=C/c1ccco1)=N/NC(=O)CNc1ccccc1C	35.5%	6.6%	2.4%	35.5µM*	-3.0%
CCn1c(C(=O)N2CCCC(C(=O)NCCCc3ccccc3)C2)cc2sccc21 (stereo not drawn)	-6.9%	-5.7%	-16.2%	-8.4%	3.8%
O=C(Nc1ccc(Cl)cc1Cl)c1cccc(N2C(=O)C=CC2=O)c1	-13.8%	1.26µM*	?	-16.1%	12.2%
CCOC(=O)c1ccn(-c2nc(-c3cccc(OC)c3)cc(C(F)(F)F)n2)n1	nt	nt	0.8%	-4.5%	nt
COC(=O)C1C/C(=N/NS(=O)(=O)c2ccc(C)cc2)CS1 (stereo not drawn)	2.9%	1.2%	-11.1%	12.6µM*	-6.1%
